# Reference: the supplement of paper PMC11732987, “Enantioselective OTUD7B fragment discovery through chemoproteomics screening and high-throughput optimisation” (Communications Chemistry, 2025)
# Values without a mark were called inactive.
# How the values were obtained:
# Assay in all cases: log2 ratio of Biotin-Ahx-Ub-VS probe labelling (fragment/DMSO); higher = less target engagement (more negative = stronger competition), active = hit call of the paper (q ≤ 0.05, log2 ratio ≤ -1)
# Conditions in all cases: compound concentration: 200 uM; treatment time: 3 h
# OTUD6B = biological target: T1, OTUD6B (UniProt Q8N6M0)
# T1 sequence (whole entry): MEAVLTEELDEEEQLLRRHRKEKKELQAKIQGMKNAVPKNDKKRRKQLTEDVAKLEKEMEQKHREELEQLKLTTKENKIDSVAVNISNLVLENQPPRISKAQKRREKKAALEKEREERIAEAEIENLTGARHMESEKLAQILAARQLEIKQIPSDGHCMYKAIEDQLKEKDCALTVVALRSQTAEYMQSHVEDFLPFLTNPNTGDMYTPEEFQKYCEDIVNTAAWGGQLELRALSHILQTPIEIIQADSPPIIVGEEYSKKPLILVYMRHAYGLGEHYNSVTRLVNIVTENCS
# Outline: (§1)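 HEK293T lysate (495 µg per sample, in Tris/CHAPS/IGEPAL buffer with protease inhibitors) was treated in triplicate with fragment at 200 µM or with DMSO for 3 h. It was then treated with Biotin-Ahx-Ub-VS (0.5 µM final) for 1 h. Labelled DUBs were NeutrAvidin-enriched, digested with LysC and trypsin, and run by diaPASEF LC-MS/MS. Spectronaut label-free quantities were global-median-normalised. Values are average log2 ratios fragment/DMSO by unpaired t-test, using proteins with ≥2 unique peptides.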
# OTUD7B = biological target: T2, OTUD7B (UniProt Q6GQQ9)
# T2 sequence (whole entry): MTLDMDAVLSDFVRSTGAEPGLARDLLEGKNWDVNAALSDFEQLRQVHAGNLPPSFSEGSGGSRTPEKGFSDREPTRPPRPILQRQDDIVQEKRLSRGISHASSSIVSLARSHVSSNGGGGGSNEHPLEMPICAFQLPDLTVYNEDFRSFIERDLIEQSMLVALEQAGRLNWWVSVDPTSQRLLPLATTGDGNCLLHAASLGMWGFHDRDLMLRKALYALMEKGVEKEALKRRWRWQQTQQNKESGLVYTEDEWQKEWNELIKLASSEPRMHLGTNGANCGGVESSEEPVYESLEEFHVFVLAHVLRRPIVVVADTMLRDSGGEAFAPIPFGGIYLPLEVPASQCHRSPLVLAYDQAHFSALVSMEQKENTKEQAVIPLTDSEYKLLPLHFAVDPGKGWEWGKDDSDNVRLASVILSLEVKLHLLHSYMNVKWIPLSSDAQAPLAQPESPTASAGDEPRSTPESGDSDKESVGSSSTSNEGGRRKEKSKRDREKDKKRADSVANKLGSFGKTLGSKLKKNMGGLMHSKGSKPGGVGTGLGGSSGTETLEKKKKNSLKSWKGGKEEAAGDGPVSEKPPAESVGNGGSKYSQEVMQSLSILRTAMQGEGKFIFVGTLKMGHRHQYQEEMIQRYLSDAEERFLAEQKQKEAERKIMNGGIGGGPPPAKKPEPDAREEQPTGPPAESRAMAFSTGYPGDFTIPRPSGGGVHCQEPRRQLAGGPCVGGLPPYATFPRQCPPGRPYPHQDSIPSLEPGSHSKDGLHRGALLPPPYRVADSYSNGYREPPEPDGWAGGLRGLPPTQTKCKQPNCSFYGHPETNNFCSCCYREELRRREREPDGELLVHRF
# Outline: as §1
# PRPF8 = PRPF8 (UniProt Q6P2Q9)
# Outline: as §1
# PSMD7 = biological target: T3, PSMD7 (UniProt P51665)
# T3 sequence (whole entry): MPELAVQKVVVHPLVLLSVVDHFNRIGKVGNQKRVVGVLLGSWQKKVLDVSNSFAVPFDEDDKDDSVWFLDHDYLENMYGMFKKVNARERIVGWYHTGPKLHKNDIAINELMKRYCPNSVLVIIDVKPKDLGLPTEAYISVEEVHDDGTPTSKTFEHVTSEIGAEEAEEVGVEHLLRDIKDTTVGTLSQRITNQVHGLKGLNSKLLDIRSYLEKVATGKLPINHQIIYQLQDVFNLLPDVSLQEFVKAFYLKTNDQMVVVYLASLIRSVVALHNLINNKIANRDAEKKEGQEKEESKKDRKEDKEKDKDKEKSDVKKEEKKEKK
# Outline: as §1
# UCHL1 = UCHL1 (UniProt P09936)
# Outline: as §1
# UCHL3 = biological target: T4, UCHL3 (UniProt P15374)
# T4 sequence (whole entry): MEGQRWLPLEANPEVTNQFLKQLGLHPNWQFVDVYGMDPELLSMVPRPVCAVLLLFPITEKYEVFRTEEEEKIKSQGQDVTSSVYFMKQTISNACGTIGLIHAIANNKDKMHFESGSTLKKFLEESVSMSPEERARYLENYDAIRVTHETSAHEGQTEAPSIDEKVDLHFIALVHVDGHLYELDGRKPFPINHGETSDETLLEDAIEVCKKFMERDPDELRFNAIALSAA
# Outline: as §1
# UCHL5 = biological target: T5, UCHL5 (UniProt Q9Y5K5)
# T5 sequence (whole entry): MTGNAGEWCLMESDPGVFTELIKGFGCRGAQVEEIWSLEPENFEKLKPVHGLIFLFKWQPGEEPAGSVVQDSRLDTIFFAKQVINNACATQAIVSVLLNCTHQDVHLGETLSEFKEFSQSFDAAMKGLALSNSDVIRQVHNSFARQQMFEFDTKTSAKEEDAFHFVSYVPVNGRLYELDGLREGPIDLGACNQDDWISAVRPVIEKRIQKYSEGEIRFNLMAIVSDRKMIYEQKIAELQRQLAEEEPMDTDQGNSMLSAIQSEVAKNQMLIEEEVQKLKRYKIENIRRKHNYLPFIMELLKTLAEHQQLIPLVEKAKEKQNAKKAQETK
# Outline: as §1
# USP10 = USP10 (UniProt Q14694)
# Outline: as §1
# USP15 = biological target: T6, USP15 (UniProt Q9Y4E8)
# T6 sequence (whole entry): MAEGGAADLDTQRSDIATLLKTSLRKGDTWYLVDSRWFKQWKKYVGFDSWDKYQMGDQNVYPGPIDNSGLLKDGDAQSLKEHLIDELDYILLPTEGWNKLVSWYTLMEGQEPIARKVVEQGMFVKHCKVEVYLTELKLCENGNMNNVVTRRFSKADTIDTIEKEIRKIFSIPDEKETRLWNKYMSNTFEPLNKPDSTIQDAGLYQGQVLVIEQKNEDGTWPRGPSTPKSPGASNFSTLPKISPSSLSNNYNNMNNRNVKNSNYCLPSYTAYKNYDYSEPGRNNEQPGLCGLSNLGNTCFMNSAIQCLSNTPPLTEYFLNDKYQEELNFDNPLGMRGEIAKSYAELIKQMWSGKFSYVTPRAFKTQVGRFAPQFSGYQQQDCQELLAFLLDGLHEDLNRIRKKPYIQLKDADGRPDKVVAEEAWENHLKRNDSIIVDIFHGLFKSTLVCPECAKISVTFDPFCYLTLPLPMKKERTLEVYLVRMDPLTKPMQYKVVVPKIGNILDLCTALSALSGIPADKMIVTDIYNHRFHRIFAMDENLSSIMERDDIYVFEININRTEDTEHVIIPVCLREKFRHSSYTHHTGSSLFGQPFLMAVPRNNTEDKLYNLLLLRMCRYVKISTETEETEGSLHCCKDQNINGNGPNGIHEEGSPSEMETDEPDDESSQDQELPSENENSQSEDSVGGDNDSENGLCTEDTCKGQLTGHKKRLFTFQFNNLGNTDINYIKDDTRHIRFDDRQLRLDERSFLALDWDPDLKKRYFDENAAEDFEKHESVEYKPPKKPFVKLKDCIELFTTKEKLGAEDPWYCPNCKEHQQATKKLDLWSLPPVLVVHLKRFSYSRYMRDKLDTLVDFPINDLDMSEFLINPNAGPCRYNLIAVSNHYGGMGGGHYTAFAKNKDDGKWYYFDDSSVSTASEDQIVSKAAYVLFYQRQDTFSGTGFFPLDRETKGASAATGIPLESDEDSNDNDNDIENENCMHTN
# Outline: as §1
# USP16 = USP16 (UniProt Q9Y5T5)
# Outline: as §1
# Chain of USP16 (Q9Y5T5 whole entry, looked up): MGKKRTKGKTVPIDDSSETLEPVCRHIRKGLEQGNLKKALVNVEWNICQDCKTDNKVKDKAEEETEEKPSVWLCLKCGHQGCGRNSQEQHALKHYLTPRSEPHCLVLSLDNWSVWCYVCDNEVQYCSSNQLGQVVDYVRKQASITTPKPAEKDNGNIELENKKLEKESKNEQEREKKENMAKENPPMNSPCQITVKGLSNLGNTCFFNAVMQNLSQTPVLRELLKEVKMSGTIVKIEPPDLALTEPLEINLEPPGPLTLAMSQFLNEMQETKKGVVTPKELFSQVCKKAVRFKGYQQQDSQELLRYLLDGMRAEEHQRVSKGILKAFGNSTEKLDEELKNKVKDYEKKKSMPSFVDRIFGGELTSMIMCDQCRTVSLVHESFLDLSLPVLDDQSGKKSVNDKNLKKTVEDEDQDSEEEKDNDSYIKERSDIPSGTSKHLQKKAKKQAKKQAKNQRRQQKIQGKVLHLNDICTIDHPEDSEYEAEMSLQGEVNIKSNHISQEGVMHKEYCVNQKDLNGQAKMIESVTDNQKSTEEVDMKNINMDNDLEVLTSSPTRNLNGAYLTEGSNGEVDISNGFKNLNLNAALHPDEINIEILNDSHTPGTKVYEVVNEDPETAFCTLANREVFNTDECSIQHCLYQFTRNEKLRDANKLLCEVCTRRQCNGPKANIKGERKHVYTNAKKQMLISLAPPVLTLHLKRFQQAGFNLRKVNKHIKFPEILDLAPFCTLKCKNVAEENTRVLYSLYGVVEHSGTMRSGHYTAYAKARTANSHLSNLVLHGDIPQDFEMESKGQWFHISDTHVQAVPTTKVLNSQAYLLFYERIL
# Chain of USP10 (Q14694 whole entry): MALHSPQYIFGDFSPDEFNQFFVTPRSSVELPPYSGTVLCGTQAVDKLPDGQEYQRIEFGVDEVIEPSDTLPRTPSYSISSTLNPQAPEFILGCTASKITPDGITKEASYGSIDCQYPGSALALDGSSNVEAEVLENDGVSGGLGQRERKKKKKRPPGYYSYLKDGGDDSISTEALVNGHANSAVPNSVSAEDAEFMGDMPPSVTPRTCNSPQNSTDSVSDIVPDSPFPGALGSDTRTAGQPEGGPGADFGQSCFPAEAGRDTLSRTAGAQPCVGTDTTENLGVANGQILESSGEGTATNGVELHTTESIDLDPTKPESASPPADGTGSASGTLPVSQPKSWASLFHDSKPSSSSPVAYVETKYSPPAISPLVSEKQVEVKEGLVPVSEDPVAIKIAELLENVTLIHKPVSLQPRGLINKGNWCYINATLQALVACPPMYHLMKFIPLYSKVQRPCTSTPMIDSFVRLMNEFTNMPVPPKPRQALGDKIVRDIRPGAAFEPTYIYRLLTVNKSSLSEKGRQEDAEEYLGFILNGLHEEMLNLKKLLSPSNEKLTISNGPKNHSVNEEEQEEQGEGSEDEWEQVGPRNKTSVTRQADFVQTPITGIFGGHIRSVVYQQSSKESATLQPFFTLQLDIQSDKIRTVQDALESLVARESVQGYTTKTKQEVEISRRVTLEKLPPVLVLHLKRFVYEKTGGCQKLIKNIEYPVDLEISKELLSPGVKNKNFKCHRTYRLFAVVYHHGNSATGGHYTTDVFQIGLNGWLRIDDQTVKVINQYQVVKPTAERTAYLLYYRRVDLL
# Chain of UCHL1 (P09936 whole entry, looked up): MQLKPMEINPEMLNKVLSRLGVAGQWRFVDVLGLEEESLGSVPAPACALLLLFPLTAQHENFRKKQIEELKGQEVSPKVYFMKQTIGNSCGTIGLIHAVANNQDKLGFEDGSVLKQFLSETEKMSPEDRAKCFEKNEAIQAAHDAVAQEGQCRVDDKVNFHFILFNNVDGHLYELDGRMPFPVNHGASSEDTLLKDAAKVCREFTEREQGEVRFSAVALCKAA
smiles,measurement,setting,value
O=C(CCl)Nc1cc(Cl)ccc1-n1cncn1,log2 ratio of Biotin-Ahx-Ub-VS probe labelling,OTUD6B,-1.04 (active)
same,log2 ratio of Biotin-Ahx-Ub-VS probe labelling,OTUD7B,-2.08 (active)
same,log2 ratio of Biotin-Ahx-Ub-VS probe labelling,PRPF8,-0.132
same,log2 ratio of Biotin-Ahx-Ub-VS probe labelling,PSMD7,-0.143
same,log2 ratio of Biotin-Ahx-Ub-VS probe labelling,UCHL1,-1.89 (active)
same,log2 ratio of Biotin-Ahx-Ub-VS probe labelling,UCHL3,-0.609
same,log2 ratio of Biotin-Ahx-Ub-VS probe labelling,UCHL5,-1.18 (active)
same,log2 ratio of Biotin-Ahx-Ub-VS probe labelling,USP10,-0.141
same,log2 ratio of Biotin-Ahx-Ub-VS probe labelling,USP15,-1.26 (active)
same,log2 ratio of Biotin-Ahx-Ub-VS probe labelling,USP16,0.0892
